The labels stand for the following.
B1: ENSMUSG00000031028.662|Tub (ssRNA)
RNA: GGGAGUUCUACAGUCCGACGAUCGCUUCGAUAUCCGCAUGCUACUGGACCCCAUACUGGUGACCAGCUUGGUGAGGACAGGCAAAAUUUCUCUAGCUGAGAGCACACUUAGCCAGUUUUCACGCCUAGAACAUAUAUGUCGAUUUGCACAUGAUUGUCUUUUCCUAUUUUGGAGUGGUCAGACAUUUUAUUUUUGUUCAAAAUUAUCUGGAGUUUUAGACAAACUUGCAAAACUGUGCUUUUAUUAAGUGACUUUUUGAAUAAACUUUUUGGUAUUCUGAAGCAAAUGUAUUUAUUUAUUGGUCUCUUGCGGUCGCACUAGUGUGGAAUUCUCGGGUGUCAAGG
B2: ENSMUSG00000028439.182|Fam219a (ssRNA)
RNA: GGGAGUUCUACAGUCCGACGAUCGCUUCGAUAUCCGCAUGCUAUGUGUGUGUGCGUGUGCGUGUGUGUAUGUGUGUGCGUGUGUGUGUGUGUGUGUUGUACCCGAGUGUGUGUUGAGCCUAUCUGUCCAGGGAACCAGAUUGGUGUCCGAGAUGAGGAAAUGGCUGUGGCCUGGGAAAUCAGUGAGAGGCCGCUUGGGAAUGAGAAUGCAGUGGACUGAAAGCACAGCCUGGCCAUCUGGAACCUGGGUUCUGGUCCCAGCCUCGGCAUUCUCCCUGAGCUCCUAAGCAAUUCCCAGGCUUCUCUCUUGCGGUCGCACUAGUGUGGAAUUCUCGGGUGUCAAGG
B3: ENSMUSG00000028439.181|Fam219a (ssRNA)
RNA: GGGAGUUCUACAGUCCGACGAUCGCUUCGAUAUCCGCAUGCUAUGUGCCUGUGUGUGUGCGUGUGCGUGUGUGUAUGUGUGUGCGUGUGUGUGUGUGUGUGUUGUACCCGAGUGUGUGUUGAGCCUAUCUGUCCAGGGAACCAGAUUGGUGUCCGAGAUGAGGAAAUGGCUGUGGCCUGGGAAAUCAGUGAGAGGCCGCUUGGGAAUGAGAAUGCAGUGGACUGAAAGCACAGCCUGGCCAUCUGGAACCUGGGUUCUGGUCCCAGCCUCGGCAUUCUCCCUGAGCUCCUAAGCAAUUCCCAGCUCUUGCGGUCGCACUAGUGUGGAAUUCUCGGGUGUCAAGG
B4: ENSMUSG00000028439.182|Fam219a|1:10;12:16;18:34;36:53;63:70 (ssRNA)
RNA: GGGAGUUCUACAGUCCGACGAUCGCUUCGAUAUCCGCAUGCUAACACACACACCCACACCCACACACAUACACACACCCACACACACACACACACAUGUACCCGACACACACAUGAGCCUAUCUGUCCAGGGAACCAGAUUGGUGUCCGAGAUGAGGAAAUGGCUGUGGCCUGGGAAAUCAGUGAGAGGCCGCUUGGGAAUGAGAAUGCAGUGGACUGAAAGCACAGCCUGGCCAUCUGGAACCUGGGUUCUGGUCCCAGCCUCGGCAUUCUCCCUGAGCUCCUAAGCAAUUCCCAGGCUUCUCUCUUGCGGUCGCACUAGUGUGGAAUUCUCGGGUGUCAAGG
B5: ENSMUSG00000028439.183|Fam219a (ssRNA)
RNA: GGGAGUUCUACAGUCCGACGAUCGCUUCGAUAUCCGCAUGCUAUGUGCGUGUGCGUGUGUGUAUGUGUGUGCGUGUGUGUGUGUGUGUGUUGUACCCGAGUGUGUGUUGAGCCUAUCUGUCCAGGGAACCAGAUUGGUGUCCGAGAUGAGGAAAUGGCUGUGGCCUGGGAAAUCAGUGAGAGGCCGCUUGGGAAUGAGAAUGCAGUGGACUGAAAGCACAGCCUGGCCAUCUGGAACCUGGGUUCUGGUCCCAGCCUCGGCAUUCUCCCUGAGCUCCUAAGCAAUUCCCAGGCUUCUCUAGGGCUCUUGCGGUCGCACUAGUGUGGAAUUCUCGGGUGUCAAGG
B6: ENSMUSG00000028439.183|Fam219a|6:10;12:28;30:47;57:64 (ssRNA)
RNA: GGGAGUUCUACAGUCCGACGAUCGCUUCGAUAUCCGCAUGCUAUGUGCCACACCCACACACAUACACACACCCACACACACACACACACAUGUACCCGACACACACAUGAGCCUAUCUGUCCAGGGAACCAGAUUGGUGUCCGAGAUGAGGAAAUGGCUGUGGCCUGGGAAAUCAGUGAGAGGCCGCUUGGGAAUGAGAAUGCAGUGGACUGAAAGCACAGCCUGGCCAUCUGGAACCUGGGUUCUGGUCCCAGCCUCGGCAUUCUCCCUGAGCUCCUAAGCAAUUCCCAGGCUUCUCUAGGGCUCUUGCGGUCGCACUAGUGUGGAAUUCUCGGGUGUCAAGG
B7: ENSMUSG00000028439.181|Fam219a|7:16;18:22;24:40;42:59;69:76 (ssRNA)
RNA: GGGAGUUCUACAGUCCGACGAUCGCUUCGAUAUCCGCAUGCUAUGUGCCACACACACACCCACACCCACACACAUACACACACCCACACACACACACACACAUGUACCCGACACACACAUGAGCCUAUCUGUCCAGGGAACCAGAUUGGUGUCCGAGAUGAGGAAAUGGCUGUGGCCUGGGAAAUCAGUGAGAGGCCGCUUGGGAAUGAGAAUGCAGUGGACUGAAAGCACAGCCUGGCCAUCUGGAACCUGGGUUCUGGUCCCAGCCUCGGCAUUCUCCCUGAGCUCCUAAGCAAUUCCCAGCUCUUGCGGUCGCACUAGUGUGGAAUUCUCGGGUGUCAAGG
B8: ENSMUSG00000061578.134|Ksr2|58:63;126:130;148:163;199:203 (ssRNA)
RNA: GGGAGUUCUACAGUCCGACGAUCGCUUCGAUAUCCGCAUGCUAAUGGCUUCCCCCAAAGUCCCGAGUCCUGAGAACCGGGGCUGUGGCAAGAGAGUUCUGCACACAUCUCUCUGUGGGGCUAGCAAUGCCGGGGUUAAGUUCUCCCUCGGUGAUGGAGACGGUCCUGGCAUACCAUGAUGGGUUACAUGGCACACACACACACACAAACUGUUUACAAUGGUCUCCCUGCCUCUCACGGGCACACAUCCAGGAGAAUGCACAUAGAGAGGUUCUGUGGUCUCUGCUGUCGCCUGGUGCUGAAUCUCUUGCGGUCGCACUAGUGUGGAAUUCUCGGGUGUCAAGG
B9: ENSMUSG00000029636.224|Wasf3|112:116;205:212 (ssRNA)
RNA: GGGAGUUCUACAGUCCGACGAUCGCUUCGAUAUCCGCAUGCUAUUGCAGAGGGACCAGGACACUGCCUUCCCUUAGGUGCAUUAUUUACGUGGCCUGCAGCUCUUAAUAUCUCUCACUGUUUAUGAAAAGAAAGAUUCAGAUCCGGGGUGACAUACACACAGUUGACAGGGAAUGCCUGUGGGAUAAUUAAAAAUGGUUUUUGCUCAUGAGUUUGGGAUGUCACCCAGCCGCCCACAUCGCCUGCUAACACACACGACGCCUGUCCGCUUGGCCAGCUAUCCUGUAACACCUGCCAGUAGUAGCUCUUGCGGUCGCACUAGUGUGGAAUUCUCGGGUGUCAAGG
B10: ENSMUSG00000031028.392|Tub (ssRNA)
RNA: GGGAGUUCUACAGUCCGACGAUCGCUUCGAUAUCCGCAUGCUAAGCUCCUGGUGAUAAUGCCUUUUCUUGACCACUGGCGCUGUGAACACAGGCUAAUGGACUUCAGAUACCAGGGCCCCGGGAUCACCUGGGUUAGCCUCUCCCACAGGAAGAUCCCUUACCCCUCAUCCCCUCUUCUUUUUGGUCCUUGGCUGGGUAGCAAAUUGGUGAGAAGAGCAGCCUAGUCUGUAAGAGUGCAGGGCAGCUGGAACCUUAGGCAGCUCCUCUGUAUGCUACCGGCUCCACACCCUAACACUCUCCACCUCUUGCGGUCGCACUAGUGUGGAAUUCUCGGGUGUCAAGG
B11: ENSMUSG00000029028.200|Lrrc47 (ssRNA)
RNA: GGGAGUUCUACAGUCCGACGAUCGCUUCGAUAUCCGCAUGCUAUGUACCAGCACACAGCUGCCAUCCCUCGAGCCACAGUGCCUGGUCCUAAGGACCCAGCAGCUGCACAGAGGACUUGGUGGCCCCGUGCCUUGCCAUCUGGCUGAGAAGAGAACCAGACCCUCAGCCUUCCCCCUCGACACCUUCUCGUUGGUGACCUCUGACCUUAAAGGACCAUUUCUACCUUCUGUAAAAGAACACCUGUUUGGGGUUGCGUGCGGCUUUCAUCCUAAGGCCGUGCGAGAGCCGUUAGCUGUCAGAACCUCUUGCGGUCGCACUAGUGUGGAAUUCUCGGGUGUCAAGG
B12: ENSMUSG00000061578.980|Ksr2 (ssRNA)
RNA: GGGAGUUCUACAGUCCGACGAUCGCUUCGAUAUCCGCAUGCUAAUCCAUGACUCAGAAUUUUCCAGAGACCCAAUCCCUCGGGGUCCACUUAGUGAUGGGACCAUACAAGAGUUUAUUUCCAAUUAGAGAAUUGGGUCAACUGGGAAAGGCUUCUUUCCUGGUAACCCUGCUACUGAUACUAUGUUGAAACAGGAAUCGACUCUAACUGCUUUUUGGCCUCUUCCCUGCACGGGAGUCUCAAAAUCAAGUUUUUACCCAGUGGCCUCUGGGAUCCACUCUCUCUACUCCUGAACUCUUAAAACCUCUUGCGGUCGCACUAGUGUGGAAUUCUCGGGUGUCAAGG
B13: ENSMUSG00000061578.705|Ksr2 (ssRNA)
RNA: GGGAGUUCUACAGUCCGACGAUCGCUUCGAUAUCCGCAUGCUAUUGAGGUGCCUUCCUGUAGUCUCUUGUGUCAUCUUCUUCUAAGACCACUAAUAACACCGCCUUUCUCCUUGAUCCGGGCCUCAGACCUCUUCAGAGAUUCUUUCUCUGAAUGUACGUGGGGGACUCCAACAGAUGUUGGGAGAAGACUCAAUAUGAGCAUACGGGGUCAUUGUUCAAUCCUGUAUCAAGACCUUGGAGUUGUCUAAGGCUGUGGGUUUUAAAUACCUGCUGCAGGCCUCCCAUCUCUGGCUCUUUGUUUCCUCUUGCGGUCGCACUAGUGUGGAAUUCUCGGGUGUCAAGG

Over roughly 9,900 sequences, “r (bound/input frequency ratio)” has its median near 0.7; the highest 2% begin near 6.5. The list comes from a sample in which the highest values are over-represented; it also holds similar and randomly drawn sequences.

For this assay, the target named is TDP-43 (Homo sapiens, UniProt Q13148 1-414). In words: RNA Bind-n-Seq with designed 260-mer pool; 25 mM Tris-HCl, 150 mM KCl, 3 mM MgCl2, BSA (printed 500 mg/mL), 20 units/mL SUPERase IN; pH not stated; 500 nM RNA pool, 1 h, 4 C; TDP-43 5, 50, 500 nM; high values mean tight binding. To be noted: protein: recombinant; tags: SBP (GST cleaved off with PreScission; pGEX-GST-SBP). Put shortly: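 Streptavidin beads captured recombinant SBP-tagged TDP-43 at 5, 50 or 500 nM, and the beads were incubated for 1 h at 4 °C with 500 nM of an in vitro-transcribed pool of 260-nt 3′ UTR oligos in 25 mM Tris-HCl, 150 mM KCl, 3 mM MgCl2, BSA and SUPERase IN. After washing, bound RNA was eluted with biotin, reverse transcribed, PCR-amplified and sequenced. Binding is reported as R, the mapped-read-normalized abundance of each oligo in the bound sample divided by its abundance in the input. Two independent protein batches served as duplicates.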
Sequence of TDP-43 (Q13148 whole entry): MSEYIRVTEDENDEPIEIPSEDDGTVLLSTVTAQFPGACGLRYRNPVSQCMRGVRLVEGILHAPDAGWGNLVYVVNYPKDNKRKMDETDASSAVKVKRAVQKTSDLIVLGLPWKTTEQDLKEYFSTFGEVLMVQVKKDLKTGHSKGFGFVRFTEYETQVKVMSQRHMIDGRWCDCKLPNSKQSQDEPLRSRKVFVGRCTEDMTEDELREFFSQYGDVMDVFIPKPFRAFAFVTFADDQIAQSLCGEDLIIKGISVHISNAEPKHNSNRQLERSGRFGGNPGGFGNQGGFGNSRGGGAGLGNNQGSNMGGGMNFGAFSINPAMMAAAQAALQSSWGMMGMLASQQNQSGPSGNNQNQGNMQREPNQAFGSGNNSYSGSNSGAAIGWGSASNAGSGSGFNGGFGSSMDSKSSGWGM
B1: the binding signal is 0.163 R (bound/input frequency ratio). Regarding B2, the binding signal was 6.82 R (bound/input frequency ratio). On to B3, for which the binding signal was 6.58 R (bound/input frequency ratio). B4: the binding signal is 3.29 R (bound/input frequency ratio).

On to B5, for which the binding signal is 5.72 R (bound/input frequency ratio). Next, B6: 2.29 R (bound/input frequency ratio); B7: 3.16 R (bound/input frequency ratio).

With B8, the binding signal is 1.51 R (bound/input frequency ratio). B9: the binding signal is 1.64 R (bound/input frequency ratio).

Consider B10, for which the binding signal was 0.459 R (bound/input frequency ratio).

On to B11, for which the binding signal is 0.283 R (bound/input frequency ratio).

For the molecule B12, the binding signal is 0.19 R (bound/input frequency ratio). In the case of B13, the binding signal is 0.309 R (bound/input frequency ratio).

These data come from publication PMC12864922, “TDP-43 directly inhibits mRNA accumulation in neurites through modulation of mRNA stability”.
